The source of these data is PubChem BioAssay (NCATS).

A short description of this experiment: qHTS profiling of the MIPE4 collection as inhibitors of Plasmodium falciparum (3D7) proliferation (AID 743344).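 Further: scaled between DMSO vehicle wells and 0.29 µM artemisinin as full inhibition.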 To be noted: P. falciparum 3D7 in erythrocytes, SYBR Green DNA fluorescence, 72 h; at 28.5 µM. An outline of the steps: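 Parasite DNA was quantified by SYBR Green I fluorescence (ex 485, em 535 nm) after overnight lysis in saponin/Triton buffer at room temperature. Cultures at 0.3% parasitemia and 2.5% hematocrit were first exposed to compound for 72 h at 37 C; signals were normalised to artemisinin (0.29 uM) and vehicle wells.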
With `CC(=O)OCC1=C(C(=O)O)N2C(=O)[C@@H](N)[C@@H]2SC1`, the parasite growth, % of DMSO control turned out to be 90.9%. To `CC(=CCCC1=CCC(C2=CC(=O)OC2O)OC1O)CCC1=C(C)CCCC1(C)C` (stereo not drawn) belongs 15.8%; to `COc1ccc(CC2NCCc3cc(OC)c(OC)cc32)cc1OC` (stereo not drawn), 85.9%.

`C[C@]12Cc3cn[nH]c3C[C@@H]1CC[C@@H]1[C@H]2CC[C@@]2(C)[C@H]1CC[C@]2(C)O`: the parasite growth, % of DMSO control is 52.2%. To `O=[N+]([O-])c1ncc[nH]1` belongs 89%; to `CCC(=O)OC1CCC2C3CCC4=CC(=O)CC[C@@]4(C)C3CC[C@]12C` (stereo partly drawn), 89.9%. Under `COCC1(CO)C(=O)C2CCN1CC2` (stereo not drawn) stands 94.3%; under `COC1=CC(C)=C[C@@H](C)[C@@H](O)[C@@H](C)CC(C)=CC=C[C@H](OC)[C@H]([C@@H](C)[C@@H](O)[C@H](C)[C@@]2(O)C[C@@H](O)[C@H](C)[C@@H](C(C)C)O2)OC1=O`, 6.56%. To `C[C@@H]1O[C@@H](O[C@@H]2C=C3CC[C@@H]4[C@@H](CC[C@]5(C)[C@H](c6ccc(=O)oc6)CC[C@@]45O)[C@@]3(C)CC2)[C@H](O)[C@H](O)[C@H]1O` belongs 79%; to `CC1(N2CCC(n3c([C@@H]4CCCNC4)nc4ccccc43)CC2)CCCCCCC1`, 5.01%; to `Clc1ccccc1C(c1ccccc1)(c1ccccc1)n1cccn1`, 9.07%. In turn, `C[C@]12CC[C@H](O)CC1=CC[C@H]1[C@H]3CCC(=O)[C@@]3(C)CC[C@@H]12` registered a parasite growth, % of DMSO control of 72.2%. To `C[C@]12CC[C@@H]3[C@@H](CCC4=CC(=O)CC[C@@H]43)[C@@H]1CC[C@@H]2OC(=O)CCc1ccccc1` belongs 65.4%; to `CCN1C[C@]2(OC(=O)c3ccccc3NC(C)=O)CC[C@H](OC)[C@@]34[C@H]5CC6[C@@H](OC)C[C@](O)(C(C[C@@H]23)[C@@H]14)[C@@]5(O)[C@@H]6OC`, 97%. Under `CCc1c(C(=O)C(N)=O)c2c(OCC(=O)O)cccc2n1Cc1ccccc1` stands 111%. To `CC(C)[C@]12O[C@@H]1[C@@H]1O[C@]13[C@]1(O[C@H]1C[C@@H]1C4=C(CC[C@@]13C)C(=O)OC4)[C@H]2O` belongs 56.9%; to `C1=C2CCCN[C@H]2[C@@H]2C[C@H]1[C@@H]1CCCCN1C2`, 71.7%; to `CCOP(=O)(OCC)C(C)NC(=O)N(CCCl)N=O` (stereo not drawn), 103%.

Regarding `C=C[C@@H]1CN2CCC1C[C@H]2[C@H](O)c1ccnc2ccccc12` (stereo partly drawn), the parasite growth, % of DMSO control worked out at 26.8%. To `CO[C@H]1CCC(O[C@H]2C[C@H]([C@]3(C)CC[C@]4(C[C@H](O)[C@@H](C)[C@@H]([C@@H](C)C=C(C)C(=O)[C@H](C)C[C@H](C)C(=O)O)O4)O3)O[C@]3(O[C@@H]([C@H]4O[C@@](O)(CO)[C@H](C)C[C@H]4C)C[C@H]3C)[C@H]2C)O[C@H]1C` (stereo partly drawn) belongs 11.2%; to `CCOC(=O)c1c(C(C#N)=CN)c2ccc(Cl)c(Cl)c2n1C`, 90%. Turning to `CCOC(=O)Nc1ccc(NCc2ccc(F)cc2)cc1N`, the parasite growth, % of DMSO control amounted to 12.8%. `CN[C@@H]1Cc2cccc3[nH]c(=O)n(c23)C1` gave a parasite growth, % of DMSO control of 92.4%. Under `CC=C(C)C(=O)O[C@H]1C(C)=C2[C@@H]3OC(=O)[C@@](C)(O)[C@@]3(O)[C@@H](OC(=O)CCC)C[C@](C)(OC(C)=O)[C@@H]2[C@@H]1OC(=O)CCCCCCC` stands 15.2%. To `CCN1CCN(C(=O)Cc2ccc(Nc3ncc(F)c(Nc4ccc(C(=O)Nc5ccccc5Cl)cc4)n3)cc2)CC1` belongs 6.35%; to `CC(C)N[C@@H]1CCn2c(=O)[nH]c3cccc(c32)[C@@H]1O`, 93.3%; to `CCCN1CCO[C@@H]2c3cc(O)ccc3OC[C@@H]21`, 98.1%.

`CC(N[C@H]1C[C@H]1c1ccccc1)c1ccc2c(c1)OCCO2` (stereo partly drawn) showed a parasite growth, % of DMSO control of 90.6%. To `CC[C@H]1C=CC=CC[C@@H](C)[C@H](O)[C@@](C)(O)C(=O)[C@@H](C)[C@H](O)[C@@H](C)C(=O)[C@@H](C)[C@H](O)[C@@H](C)C=CC(=O)O[C@@H]2[C@@H](C)[C@H](CC1)O[C@]1(CC[C@H](C)[C@H](C[C@@H](C)O)O1)[C@H]2C` belongs 16.9%; to `C#CC1(O)CCC2C3CCC4=CC(=O)CCC4(C)C3CCC21C` (stereo not drawn), 78.6%. Under `CC(C)(C)[C@]1(O)C[C@@H]2OC(=O)C[C@@]23C(=O)O[C@@H]2OC(=O)[C@H](O)C213` (stereo partly drawn) stands 95%.

On to `C[C@](O)(COc1ccc(C#N)cc1)C(=O)Nc1ccc(C#N)c(C(F)(F)F)c1`, for which the parasite growth, % of DMSO control came to 6.31%. To `CC(=O)O[C@@]12CO[C@H]1C[C@H](O)[C@@]1(C)C(=O)[C@H](O)C3=C(C)[C@@H](O)C[C@@](O)([C@@H](OC(=O)c4ccccc4)[C@@H]21)C3(C)C` belongs 60.1%; to `O=C1C=CC[C@@H]2[C@H]3CCCN4CCC[C@@H](CN12)[C@@H]34`, 101%; to `COc1cc2cc(c1Cl)N(C)C(=O)C[C@H](OC(=O)C(C)C)[C@]1(C)O[C@H]1[C@H](C)[C@@H]1C[C@@](O)(NC(=O)O1)[C@H](OC)C=CC=C(C)C2`, 14%.

In turn, `CC(C)(C)c1cc(C=C(C#N)C#N)cc(Br)c1O` gave a parasite growth, % of DMSO control of 34.5%. Under `COc1ccc2c(c1)CN(C)CC2c1ccc(Cl)c(Cl)c1` (stereo not drawn) stands 12.3%; under `COc1cc([C@@H]2c3cc4c(cc3[C@@H](O)C3COC(=O)C32)OCO4)cc(OC)c1O` (stereo partly drawn), 64.9%.
